Over roughly 35,000 sequences, “fluorescence intensity (a.u.)” has its median near 10,000; the highest 2% begin near 52,000. The full list was thinned out, with the highest values kept by preference.
target: T1, OsWOX13 (Oryza sativa, UniProt Q5QMM3 1-267); assay: protein-binding microarray (RPBM); PBS, 2% BSA, 51.3 ng/ul salmon testes DNA, 50 uM zinc acetate, 200 nM TF, 25 C, 1 h; high values mean tight binding; details: protein: recombinant; tags: N-terminal polyhistidine and DsRed monomer fusion (pET32a); label: CyDye5-dUTP incorporated in the synthesized complementary strand; 3' TTTTT single-stranded linker to array surface; dsDNA, one strand shown
T1 sequence: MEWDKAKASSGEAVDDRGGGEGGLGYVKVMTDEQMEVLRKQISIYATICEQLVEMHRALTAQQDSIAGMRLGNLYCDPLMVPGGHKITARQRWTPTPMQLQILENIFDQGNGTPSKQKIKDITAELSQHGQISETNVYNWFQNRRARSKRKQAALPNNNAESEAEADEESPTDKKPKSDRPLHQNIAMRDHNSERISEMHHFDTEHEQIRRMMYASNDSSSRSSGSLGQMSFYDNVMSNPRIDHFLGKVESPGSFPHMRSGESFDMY
How it was run: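 For the binding signal, per-feature fluorescence intensity was read in arbitrary units on an Axon 4000B scanner. Before scanning, a 2% BSA-blocked custom Agilent array made double-stranded with Cy5-dUTP was washed after 1 h at 25 °C with 200 nM protein and 50 µM zinc acetate. The proteins were Ni–NTA-purified transcription factors with N-terminal polyhistidine and DsRed fusions, expressed in E. coli BL21-CodonPlus.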

Row | Sequence | binding signal
1 | GTTTGATTGGAGCAATGTCTCAATGGGTGAGAAGATGAGGCGGAGTCACCTAGTGCAG | 54300 fluorescence intensity (a.u.)
2 | GAATAATTACCGAAAAGGCAATTAATTAGTGACAGGGAGTCGGAGTCACCTAGTGCAG | 26200 fluorescence intensity (a.u.)
3 | GTTGATTTGTGTTTTGACTTTTGAAAAGACTACTGTTACTCGGAGTCACCTAGTGCAG | 27500 fluorescence intensity (a.u.)
4 | TTGGCGATTGATTGGGGAAAGGAAACTTTGCTAGGTCAATCGGAGTCACCTAGTGCAG | 53500 fluorescence intensity (a.u.)
5 | TCTAAATTTTCATGACATGGTACCATACTACAAATCCATCCGGAGTCACCTAGTGCAG | 9500 fluorescence intensity (a.u.)
6 | CCAAATTAAGCCATTAATTAATAAAACAATATCATTAGGACGGAGTCACCTAGTGCAG | 28900 fluorescence intensity (a.u.)
7 | ATGCCATCCAATCAAGCCACGACGATCCACAGCCATAGTGCGGAGTCACCTAGTGCAG | 11500 fluorescence intensity (a.u.)
8 | TCATAAATTATTTATAATTGCCTTGCTTAATTTACGCCTTCGGAGTCACCTAGTGCAG | 28900 fluorescence intensity (a.u.)
9 | ATGATGATTGGTTGGTTACGGGCATGTTCAGATTGTAGCCCGGAGTCACCTAGTGCAG | 54900 fluorescence intensity (a.u.)
10 | ATGATGATTGACTTATGTGAATATATTGTCTATATATGCACGGAGTCACCTAGTGCAG | 60300 fluorescence intensity (a.u.)
11 | ATGTTCTTAGATTGATTAAGATTGTCAATTGATTACTCCACGGAGTCACCTAGTGCAG | 60500 fluorescence intensity (a.u.)
12 | ACTAATCATCACATCGCTGTCTCAGATTCTCAGTGACAGACGGAGTCACCTAGTGCAG | 4120 fluorescence intensity (a.u.)
13 | CTAATTAGGTCCAGGACATTAAATGGGTTGATTACGTCACCGGAGTCACCTAGTGCAG | 8450 fluorescence intensity (a.u.)
14 | AGATGTTTGAATAATTGATACAATATCAGGAGCGAATATGCGGAGTCACCTAGTGCAG | 4430 fluorescence intensity (a.u.)
15 | TTGGTGATTGAATCTGAACATGCTGGCCTTTGGGATGACTCGGAGTCACCTAGTGCAG | 28400 fluorescence intensity (a.u.)
16 | GGGGATTGGGAGTTTATACAAGGGAATTGATGGTGAGATTCGGAGTCACCTAGTGCAG | 21000 fluorescence intensity (a.u.)
17 | TAATTGATTAATTAATAATACTCCAGCTGCAGCAACGGCACGGAGTCACCTAGTGCAG | 47300 fluorescence intensity (a.u.)
18 | ATATAATTAAATGATTAATTAATTAGTACCGTTTTACTTGCGGAGTCACCTAGTGCAG | 65500 fluorescence intensity (a.u.)
19 | AGGTGTACATGATTGTTTGCTTCCTTGCTGCAGCTCGGCGCGGAGTCACCTAGTGCAG | 14100 fluorescence intensity (a.u.)
20 | GTAGTGAATGGCTGCCTAATTTTGTGCATTAACCATGGTGCGGAGTCACCTAGTGCAG | 5100 fluorescence intensity (a.u.)
21 | TTATGATTATTTTAGAATTTTCAAAATCATGGAATATAATCGGAGTCACCTAGTGCAG | 7490 fluorescence intensity (a.u.)
22 | TCGTAAAATTAATTGTAAATTGTAATATGATAACAAGGCCCGGAGTCACCTAGTGCAG | 33100 fluorescence intensity (a.u.)
23 | TGCACGCTAATTTGCCTTGCTGCTGCTGCTACTAGGGCGGCGGAGTCACCTAGTGCAG | 4920 fluorescence intensity (a.u.)

Row | Sequence | binding signal
24 | CATTGAATGTTTGGACACTAATTATAAATATTAAACGTAGCGGAGTCACCTAGTGCAG | 9090 fluorescence intensity (a.u.)
25 | GTTTAATTAATTATATGTTAATGATTTTCTTTTCATGCCCCGGAGTCACCTAGTGCAG | 65400 fluorescence intensity (a.u.)
26 | GCATAGATTATTATGCAGAAAGTTCATGTATATGACCAGCCGGAGTCACCTAGTGCAG | 6640 fluorescence intensity (a.u.)
27 | ATTAATTAATTAATTAATTAATTAATACTCCTCTCTTCCACGGAGTCACCTAGTGCAG | 65500 fluorescence intensity (a.u.)
28 | GGCTTTCCAGTTGATAAATCAATCATCATCCCCTTGATCGCGGAGTCACCTAGTGCAG | 8410 fluorescence intensity (a.u.)
29 | ACAACCAACTGATTGAAGACGTCCACGTGCTTCCTAAGATCGGAGTCACCTAGTGCAG | 35200 fluorescence intensity (a.u.)
30 | TCATAATTGGATGGCATTGTACTGTGATTTGTTTGTGTTGCGGAGTCACCTAGTGCAG | 49200 fluorescence intensity (a.u.)
31 | CTTACCTGCTTTAATTTATGCATAATGTTGCTTCATAAACCGGAGTCACCTAGTGCAG | 6090 fluorescence intensity (a.u.)
32 | TATGATTTATAAATTAATGGATTTAAAGTTTTAAGTTAATCGGAGTCACCTAGTGCAG | 43900 fluorescence intensity (a.u.)
33 | TTGATTGGAAAGATTGGAAAGAATTGAATGCGAATTGGTACGGAGTCACCTAGTGCAG | 34500 fluorescence intensity (a.u.)
34 | TCTAACTGTGGATAATATCTGACAGGAAATTTGATATCAACGGAGTCACCTAGTGCAG | 6210 fluorescence intensity (a.u.)
35 | CTAGCCACTTGGTATAATTGACTGAGTCTTGATAAAGCTTCGGAGTCACCTAGTGCAG | 7350 fluorescence intensity (a.u.)
36 | TGTTAATTTGAAATTTGGAAGATGTAATTAACTGTTGCCACGGAGTCACCTAGTGCAG | 46900 fluorescence intensity (a.u.)
37 | TTTGTTAAATTTCTCAATTGATTCATAATTCTTTATTAGCCGGAGTCACCTAGTGCAG | 10300 fluorescence intensity (a.u.)
38 | TAAACCTAATTAATCATCATTAGCAAATGTTTACTGTAGCCGGAGTCACCTAGTGCAG | 30400 fluorescence intensity (a.u.)
39 | CCTAATTAATCCATAGCACATGTTTACTGTAGCGTCACATCGGAGTCACCTAGTGCAG | 12400 fluorescence intensity (a.u.)
40 | TAGATGAGTTAAATATAATTATTTGTATGTTTTAATAAATCGGAGTCACCTAGTGCAG | 3630 fluorescence intensity (a.u.)
41 | TGAAATTTCTCTTCATTTTGTTTTAAATCCTGGACAGACACGGAGTCACCTAGTGCAG | 3370 fluorescence intensity (a.u.)
42 | CCTGTTGATTGGTTAGCCCAGCCCATGATGTAGCCCATGACGGAGTCACCTAGTGCAG | 38200 fluorescence intensity (a.u.)
43 | TATGATTGGCATGGCCTGAATGGATGGATGAATTTTGGATCGGAGTCACCTAGTGCAG | 58500 fluorescence intensity (a.u.)
44 | TTGGTGATATTGATGGAGCATGTTTTATTTGATAGAATAGCGGAGTCACCTAGTGCAG | 3390 fluorescence intensity (a.u.)
45 | TCGCTATAATTGACAGCGACCCTACCTTGGGCCACCGGACCGGAGTCACCTAGTGCAG | 57100 fluorescence intensity (a.u.)
46 | CATTGATTTTGTTTTATTATTTTGGTTGGTGGTGCCGTGTCGGAGTCACCTAGTGCAG | 39100 fluorescence intensity (a.u.)
